TDP1 cell CPT: DT40-hTDP1 cell growth loss with CPT. actives 12% (n = 420,000). chicken DT40 Tdp1-/-;hTDP1 cells + 20 nM CPT, ATP luminescence, 48 h. AID 686979. Potency, µM (highest dose often 46.2 µM), for the others: at the highest dose activity change, negative = growth inhibition, actives largely listed as inhibitors; also: potency is read from the fitted curve at half-maximal effect; nearly all actives have a fitted effect of over 55% in size
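Chicken DT40 Tdp1-/- cells stably complemented with human TDP1 were seeded at 400 cells/well in medium containing 20 nM camptothecin, exposed to pin-transferred compounds, and grown at 37 °C for at least 48 hr. Viability was read as ATP luminescence.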
TDP1 cell noCPT: qHTS for Inhibitors of human tyrosyl-DNA phosphodiesterase 1 (TDP1): qHTS in cells in absence of CPT. DT40 Tdp1-/- hTDP1 cells, no CPT, ATP luminescence, 48 h. actives 15% (n = 420,000). Potency, µM (doses to about 46.2 µM), inactives show at the top dose activity change, negative = growth inhibition, usual class: inhibitors. AID 686978, 2013; also: potency is read from the fitted curve at half-maximal effect; nearly all actives have a fitted effect of over 55% in size
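Seeded 400 DT40-hTDP1 cells/well (vehicle DMSO, no 20 nM CPT); pinned compounds; ≥48 hr at 37 °C; CellTiter-Glo luminescence as viability measure.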
HT1080-NT tox: kills 2HG-producing HT-1080-NT fibrosarcoma cells | Potency, µM (titrated, usually from 46.1 µM), for the others: at the top dose activity, negative = less viability, hits mostly cytotoxic | HT-1080-NT fibrosarcoma viability, CellTiter-Glo ATP luminescence, 48 h | AID 686970 | actives 1.6% (n = 360,000);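 also: NT is the 2HG producing partner of a matched IDH1 knockdown line; potency is read from the fitted curve at half-maximal effect; 0% = DMSO-treated cells and -100% = media-only wells without cells; nearly all actives have a fitted effect of over 55% in size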
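A 48-hour cytotoxicity screen used HT-1080-NT cells plated 2 hours before compound delivery. ATP-based CellTiter-Glo luminescence measured viability, normalized to DMSO and no-cell controls.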
HT1080 IDH1KD tx: HT-1080 IDH1 knockdown cell toxicity (counter line); Potency, µM (doses to about 46.1 µM), without a hit: at the top dose activity, negative = toxicity, most hits filed as cytotoxic; actives 2% (n = 360,000); HT-1080 IDH1 knockdown viability, ATP luminescence, 48 h;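 also: potency is read from the fitted curve at half-maximal effect; 0% = DMSO wells and -100% = cell-free medium wells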
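Cytotoxicity counter-line: IDH1KD HT-1080, 48 h, CellTiter-Glo. Curves classed by r2, magnitude and activity.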
IL-1B inflam inh: inflammasome signaling inhibition, IL-1 beta readout; THP-1 LPS/ATP IL-1B secretion, AlphaLISA, 16 h; stronger effect = lower value; activity change, % at 57.5 µM; actives 4.7% (n = 360,000); in the data active = activity change below about -50%; inconclusive = mostly about -30% to -49%
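THP-1 cells pretreated 1 hr with compounds (up to 57.5 uM final), then stimulated with LPS (250 ng/mL final) plus ATP (1.25 mM final); secreted IL-1B measured by AlphaLISA after 16 hr, decreased signal indicating inhibition.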
Numbers without * were called inactive; i = inactive; ? = inconclusive; · = no result shown; [ ] = remark or other dose. This is a sample that favours compounds with a hit; in the whole collection about 19% have one here. Unless noted, calls follow the shape of the dose curve; as a rule, active = well fitted curve in the direction sought with a large enough effect; inconclusive = small, poorly fitted or top-dose-only effect, or another doubt; inactive = no such curve, though single readings can be large; an effect the other way counts as inactive or inconclusive. Unless noted, % is scaled to controls: 0 for no effect and ±100 for the full control effect.

SMILES	TDP1 cell CPT	TDP1 cell noCPT	HT1080-NT tox	HT1080 IDH1KD tx	IL-1B inflam inh
CCN(C(=O)COC(=O)c1cccnc1)c1cccc2ccccc12	?	?	1.1%	7.8%	-2.3
CCOc1ccc(CCNC(=O)Cn2nc(C)c3c(C)n(-c4ccccc4)nc3c2=O)cc1	-4.0%	-2.0%	-2.8%	-9.9%	-3.6
COc1ccc(OC)c(NC(=O)CSc2c3c(nc4ccccc24)CCCC3)c1	?	7.31µM*	·	·	·
CCc1cccc(CC)c1NC(=S)NCc1ccc2c(c1)OCO2	23.1µM*	18.4µM*	-1.9%	-2.3%	-10.4
COCC(=O)Nc1cc(Cl)ccc1C	19.1%	2.5%	-5.0%	-19.9%	13.1
COc1ccccc1CNC(=O)CCCCn1c(=O)c2ccccc2n(Cc2ccccc2C)c1=O	5.8µM*	2.91µM*	·	·	·
CCOc1ccccc1NC(=O)COC(=O)c1cccc(-c2ccc(OC(C)=O)cc2)c1	?	25.9µM*	-19.9%	-6.3%	i
CCCOc1ccc(C(=O)Nc2ccc(S(=O)(=O)N3CCN(C)CC3)cc2)cc1	?	?	-11.0%	-21.1%	-0.7
Cc1ccc(NC(=O)CN(C)C(=O)c2cn(Cc3ccccc3)nc2-c2cccnc2)cc1	-14.0%	?	-0.9%	9.9%	-10.9
CCCCCn1nc(C(=O)OCc2nc(N)nc(Nc3ccccc3)n2)c2ccccc2c1=O	3.4%	?	-27.7%	-22.2%	?
CCCCOc1ccc(SCCCN2CCOCC2)cc1	?	?	0.0%	-3.6%	-8.0
O=c1c2ccccc2nc(SCc2ccc(F)cc2Cl)n1CCCN1CCOCC1	?	16.4µM*	22.3%	-2.3%	-22.3
Cc1ccc2[nH]c(=O)c(-c3noc(CC(C)C)n3)cc2c1	?	-42.2%	14.8%	7.6%	0.0
O=C(Nc1ccnn1C1CCN(C2CCCCC2)CC1)c1ccccc1	?	1.7%	-28.6%	-25.9%	-13.9
CCC(=O)Nc1ccc(/C=C(\C(C)=O)C(=O)c2ccccc2)cc1	?	23.1µM*	18.4µM*	16.4µM*	-98.3*
CCC(=O)N1CCCc2cc(S(=O)(=O)N3CCC(C(=O)Nc4ccc(F)c(F)c4)CC3)ccc21	-86.7%	11.6µM*	·	·	·
CCCCN(CC)CCCNC(=O)c1cc2c(=O)n(C)c3ccccc3c2n1C	?	?	-4.9%	-20.7%	-73.0*
COC(=O)C(C(=O)OC)c1ccc(-n2cccc2)cc1	-4.3%	-10.9%	1.2%	0.8%	-28.5
Cc1ccc(N2CC(C(=O)OCC(=O)Nc3ccc(F)cc3F)CC2=O)cc1 (configuration not stated)	-13.3%	-5.5%	14.6%	1.1%	-2.1
Cc1nc(Cl)sc1C(=O)Nc1ccc(C(F)(F)F)cc1	-21.5%	-7.9%	2.4%	1.1%	-64.6*
NC(N)=Nc1ccc(C=C2C=Cc3ccccc32)cc1	9.2µM*	9.2µM*	-10.6%	?	-68.3*
COCCNC(=O)C1(C)CCCN(CCC(=O)c2ccc(Br)cc2)C1 (configuration not stated)	5.8µM*	7.31µM*	?	?	-15.5
Cc1ccc2c(c1)C(=O)N1[C@H]3c4cc(C)ccc4OC[C@@H]3[C@H](c3ccccc3)[C@]1(C)C(=O)N2	11.6µM*	13µM*	?	7.31µM*	-52.7*
CS(=O)(=O)c1cc(C(=O)O)cc(NCc2ccccc2)c1Oc1ccccc1	-19.4%	?	8.1%	5.3%	9.3
O=C(NC1CC1)C1=C[C@H](c2ccc(Br)cc2)C[C@H](OCc2ccc(CO)cc2)O1	23.1µM*	14.6µM*	-17.7%	-21.1%	-25.8
SMILES	TDP1 cell CPT	TDP1 cell noCPT	HT1080-NT tox	HT1080 IDH1KD tx	IL-1B inflam inh
CCc1cccc(CC)c1NC(=S)NC(C)c1ccccc1 (configuration not stated)	-85.0%	23.1µM*	-2.0%	7.0%	-25.2
CC(C)OCCCNC(=O)c1ccc(CSc2nc3cccnc3n2Cc2ccccc2)cc1	?	23.1µM*	·	·	·
OC1CCCN(CC(O)COC(c2ccc(F)cc2)c2ccc(F)cc2)C1 (configuration not stated)	-29.7%	-23.9%	?	-18.4%	?
CC(C)C(NC(=O)CNC(=O)OC(C)(C)C)C(=O)NCc1ccc(Cl)cc1 (configuration not stated)	13.8%	10.1%	-9.0%	5.7%	-10.9
COc1ccc2nc(SCC(=O)Nc3ccc4sc(C)nc4c3)c(C#N)cc2c1	13µM*	8.2µM*	2.3%	-1.2%	13.1
Cc1ccc(N2N=C(c3ccc(F)cc3)CC2c2ccco2)cc1 (configuration not stated)	18.4µM*	?	9.2%	-3.5%	8.9
OC(COC(c1ccccc1)c1ccccc1)CN1CCc2ccccc2C1 (configuration not stated)	?	20.6µM*	-30.1%	?	-87.0*
COc1ccc(-c2cc(C(C)=O)c(C)n2CCC(=O)Nc2ccc(C(F)(F)F)cc2)cc1	11.6µM*	13µM*	·	·	·
COc1ccc(-c2nnn(CC(=O)N(CCCO)C(C(=O)NC3CCCC3)c3ccc(F)cc3)n2)cc1 (configuration not stated)	8.4%	?	-4.8%	-4.0%	?
Nc1nccc(N2CCCCC2)n1	-6.1%	?	-2.5%	5.7%	8.3
C#CCn1c(=NC(=O)CSCC(=O)N2CCOCC2)sc2ccccc21	-9.0%	?	-3.7%	5.4%	-7.5
O=C1NC[C@H](c2ccccc2)OC(=O)[C@@H](Cc2ccc(F)cc2)CC/C=C/C[C@@H]1CC(=O)N(CCO)Cc1ccccc1	?	23.1µM*	-25.5%	·	-21.7
CC1CCCN(c2nc(NCc3ccco3)nc(N)c2[N+](=O)[O-])C1 (configuration not stated)	?	?	?	-12.5%	-12.2
CC(=O)OC[C@@]12C(=O)[C@@H](O)[C@@H](C)[C@]3(C[C@@H](c4ccoc4)O[C@@H]3OC(C)=O)[C@H]1CCC[C@]21CO1	3.8%[9.04 µM]	4.0%[9.04 µM]	·	·	·
CCc1nc2ccccc2n1CC1CC1(Cl)Cl (configuration not stated)	0.9%	-10.5%	-0.2%	0.7%	12.6
Cc1nc2ccn(Cc3ccco3)c(=O)c2cc1C(=O)NCc1ccccc1F	-17.2%	-25.5%	·	·	·
CSc1ccccc1OCc1cc(C(=O)N(C)Cc2ccc3nsnc3c2)no1	?	-28.2%	6.7%	5.0%	i
c1ccc(-c2ccccc2-n2cnnn2)cc1	-27.1%	-1.9%	-4.4%	-3.7%	6.3
CC(C)(C)C(=O)NNc1nc(-c2ccccc2)c2cc(Br)ccc2n1	16.4µM*	13µM*	-5.5%	-24.9%	-16.1
CCN1C(=NCCOC)N[C@@H](c2cccc(C(F)(F)F)c2)C(C(=O)OC)=C1C	20.6µM*	18.4µM*	-16.0%	-4.2%	?
CN1CCN(C(=O)CCN2C(=O)/C(=C/c3ccccc3Cl)SC2=S)CC1	16.4µM*	11.6µM*	?	?	-96.7*
Cc1ccc(C(C(=O)NC2CCCCC2)N(C(=O)Cc2c[nH]c3ccccc23)c2ccccc2)o1 (configuration not stated)	?	?	?	-24.8%	?
COc1ccc(C(=O)Nc2nnc(-c3ccccc3)s2)cc1	?	?	3.2%	5.8%	1.9
C/C(=N\NS(=O)(=O)c1ccc(Br)cc1)c1ccncc1	11.6µM*	?	9.3%	-1.9%	-77.6*
O=C1CCC(C(=O)N2CCc3c(Cl)cccc3C2)CN1CCCN1CCOCC1 (configuration not stated)	-11.4%	-17.5%	16.6%	12.5%	-4.3
COc1ccc(NC(=O)C2(C)Cc3c(-c4ccc5c(c4)OCO5)ccnc3O2)cc1OC (configuration not stated)	?	?	-28.2%	?	2.0
